# PubChem BioAssay AID771 (SRMLSC, 2007)
# “And” between values parts separate entries of the source, which are not always exact repeats. Equal entries are not always repeated. In all, about 3,300 compounds went through this assay and about 55 (2%) were called active.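 The calls were made as follows: active = growth inhibition above 90%, meaning viable cell count by imaging cut by more than 90% versus vehicle controls; inactive = growth inhibition below 90%.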 What follows is part of a selection rich in actives, with near analogues and random picks from the rest. Some structures have more than one record in an assay (separate samples or runs), and their calls can disagree.
# Assay: HT29 colon tumor cell growth inhibition, primary screen, imaging, high content imaging, 48 h, CellTiter-Glo (AID 771);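 as to condensed nuclei: condensed means Hoechst nuclear area under control median minus 1.5 SD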
# Details: HCS imaging cell count, at 10 µM, stronger effect = higher value; for condensed nuclei: measured here: percent cells with condensed nuclei
# [1] = measured here: ATP CellTiter-Glo viability inhibition
SMILES,growth inhibition,growth inhibition [1] [%],condensed nuclei
CCc1[nH]nc2c1C(c1ccc(Br)s1)C(C#N)=C(N)O2 (stereo unspecified),61% (inactive),16.8,4.86%
COC(=O)c1[nH]c2cc(OC)ccc2c1NC(=O)CN1CCC(C(N)=O)CC1,49.4% (inactive),-5.92,2.82%
CC(=O)/C=C(\C)NCCNc1c(F)c(F)c(CO)c(F)c1F,23.4% (inactive),0.5,1.42%
C=CC(O)Cc1c(C)n[nH]c1C (stereo unspecified),-31.7% (inactive),7.27,2.84%
Cn1c(=NCC(O)COc2ccccc2)sc2ccccc21 (stereo unspecified),25.5% (inactive),-13.5,3.63%
COC(=O)c1cc(Br)c(=O)n(Cc2ccco2)c1,48.5% (inactive),-15.8,2.45%
CCOC(=O)CSC1=C(C#N)C(c2ccc3c(c2)OCO3)CC(=O)N1 (stereo unspecified),90.1% (active),66.1,12.2%
CCN(CC)c1ccc2cc(C(=O)Nc3ccccn3)c(=O)oc2c1,-58.4% (inactive),-2.93,2.18%
COc1ccc(C(=O)NCCCCCC(=O)O)cc1OC,5.72% (inactive),3.37,1.69%
CN1CCN(CCCN2c3ccccc3Sc3ccc(C(F)(F)F)cc32)CC1,99.7% (active),–,45.5%
O=C(O)/C=C/c1ccc(O)c(O)c1,-1.98% (inactive),–,2.21%
c1ccc2c(c1)[nH]c1c(N3CCSCC3)ncnc12,57.5% (inactive),9.84,0.5%
COCCNC(=O)c1c(N)n(CCC2=CCCCC2)c2nc3ccccc3nc12,39.4% (inactive),20.4,2.68%
Cn1c(=O)c2c3c(sc2n2c(SCC(=O)c4ccc(Cl)cc4)nnc12)COC(C)(C)C3,-42.1% (inactive),-20.9,0.75%
CCCOc1ccc2nc(NC(=O)OC)[nH]c2c1,78.7% (inactive),–,35.7%
CC(NC(=O)c1ccc(=O)oc1)c1ccccc1 (stereo unspecified),53.4% (inactive),-2.53,5.45%
CCOc1cc2nc(-c3ccc(OC)c(OC)c3)nc(N3CCOCC3)c2cc1OC,97.2% (active),90,39.3%
Clc1ccc(-n2ncc3c(NCc4ccco4)ncnc32)cc1,92.3% (active),76.5,19.6%
CCC1(C)Cc2ccccc2-c2nc(NCCO)n(-c3ccccc3)c(=O)c21 (stereo unspecified),60.4% (inactive),4.3,2.11%
CCCCOC(=O)CSC1=C(C#N)C(c2ccc3c(c2)OCO3)CC(=O)N1 (stereo unspecified),-15.7% (inactive),-8.71,2.23%
CCc1ccc(NC(=O)CSC2=C(C#N)C(c3ccco3)C3=C(CCCC3=O)N2)cc1 (stereo unspecified),86.5% (inactive),58.1,11.8%

SMILES,growth inhibition,growth inhibition [1] [%],condensed nuclei
Brc1ccc2c(c1)CNc1c(ncnc1N1CCOCC1)O2,45.1% (inactive),12.2,0.48%
CCCOc1ccc(/C(O)=C2/C(=O)C(=O)N(CCCN3CCOCC3)C2c2ccncc2)cc1 (stereo unspecified),-41.6% (inactive),-15.8,2.83%
CC1(C)Cc2nc(N)c(C(=O)NCCO)cc2CO1,-4.53% (inactive),-20.8,3.27%
CN(C)S(=O)(=O)Nc1ccc(NS(=O)(=O)N(C)C)c(S(=O)(=O)c2ccccc2)c1,17.4% (inactive),-14.5,2.1%
CCOC(=O)c1[nH]c2ccc(F)cc2c1N=C(C)N(CC)CC,-6.13% (inactive),-22.6,2.07%
O=c1c(C=NCCCn2ccnc2)c(-c2ccccc2)[nH]n1-c1nc2ccccc2s1,1.39% (inactive),1.73,3.29%
CN(C)CCCN1c2ccccc2Sc2ccccc21,40.7% (inactive),–,5.02%
N#Cc1c(NCCN)nc(NCc2ccccc2)c2c1CCN(Cc1ccccc1)C2,93.1% (active),87.7,30.8%
COc1cccc(N2CCN(c3ncnc4c3[nH]c3ccc(F)cc34)CC2C)c1 (stereo unspecified),91.7% (active),89.4,4.17%
C=CCOC(=O)C1=C(C)NC(SCC(=O)N(CC)CC)=C(C#N)C1c1ccco1 (stereo unspecified),-28.4% (inactive),-41.1,2.96%
CN(C)CCCN1c2ccccc2CCc2ccc(Cl)cc21,89.6% (inactive),–,39.3%
Fc1ccc2[nH]c3c(N4CCSCC4)ncnc3c2c1,38.7% (inactive),37.9,4.52%
CCCc1nc(N2CCOCC2)c(C#N)c2c1CCCC2,24% (inactive),6.89,0.7%
Cc1[nH]c2ccc(F)cc2c(=O)c1SC(F)(F)C(F)C(F)(F)F (stereo unspecified),31.7% (inactive),-13.7,3.08%
COc1ccc(OCC(=O)N2CCN(C(=O)c3cccc4ccccc34)CC2)cc1,-1.2% (inactive),-3.25,2%
CCCCCCc1cc2cc(-c3nnc(-c4ccccc4O)o3)c(=O)oc2cc1O,4.58% (inactive),3.73,3.18%
CC(CN1c2ccccc2Sc2ccccc21)N(C)C (stereo unspecified),65.5% (inactive),–,6.11%
CN(C)CCC=C1c2ccccc2CCc2ccccc21,28.2% (inactive),–,6.45%
CCCCOc1cc(C(=O)NCCN(CC)CC)c2ccccc2n1,2.54% (inactive) and 97.2% (active),–,0.87% and 22.7%
CN1CCN(Cc2c(O)c(Cl)cc3c(-c4ccccc4)cc(=O)oc23)CC1,8.72% (inactive),-6.84,1.6%
COC(=O)c1[nH]c(C)c(/C(O)=C2\C(=O)C(=O)N(CCN3CCOCC3)C2c2ccccc2OC)c1C (stereo unspecified),15.6% (inactive),7.04,1.6%

SMILES,growth inhibition,growth inhibition [1] [%],condensed nuclei
CC(=N\O)/C(CN(C)C)=N/O,19.1% (inactive),5.48,2.85%
OC(CCN1CCCC1)(c1ccccc1)C1CCCCC1 (stereo unspecified),57.7% (inactive),–,7.95%
CCCCCNC(=O)c1c(N)n(/N=C/c2ccco2)c2nc3ccccc3nc12,44.5% (inactive),5.72,0.77%
CC(NCCC(c1ccccc1)c1ccccc1)c1ccccc1 (stereo unspecified),95.3% (active),–,28.3%
C[C@]12CC[C@@H]3c4ccc(O[C@@H]5O[C@H](C(=O)O)[C@@H](O)[C@H](O)[C@H]5O)cc4CC[C@H]3[C@@H]1C[C@@H](O)[C@@H]2O,-7.06% (inactive),–,1.8%
C=C1[C@@H](C)C2[C@H](Cc3ccccc3)NC(=O)[C@]23OC(=O)CC[C@H](O)CCC[C@H](C)C/C=C/[C@H]3[C@@H]1O (stereo partly specified),92.4% (active),–,18.2%
CNCCCC1c2ccccc2C=Cc2ccccc21,98% (active),–,25%
CCOc1ccc2nc(SCC(=O)Nc3ncccn3)[nH]c2c1,-11.5% (inactive),0,3.9%
N#Cc1ccc(-c2ccc(OCC(O)Cn3nnc4ccccc43)cc2)cc1 (stereo unspecified),10.4% (inactive),-1.94,1.87%
CCCCCCn1cc(C(=O)O)c(=O)c2ccccc21,-27.6% (inactive),1.82,2.69%
Cc1cc(=O)oc(C)c1C(=O)N[C@@H]1CCCCNC1=O,-26.2% (inactive),-3.89,2.68%
Fc1ccc2[nH]c3c(N4CCN(Cc5ccc6c(c5)OCO6)CC4)ncnc3c2c1,97.9% (active),92.8,29%
C=CCN(C(=O)CCC(=O)O)C1CC(=O)N(c2ccc(OC)cc2)C1=O (stereo unspecified),-35.5% (inactive),-24.9,1.95%
COCc1cc(=O)[nH]c(Nc2nc3ccc(C)cc3o2)n1,93% (active),69.7,0%
Cc1c(O)c(CN2CCCC(C)C2)cc2c3c(c(=O)oc12)CCC3 (stereo unspecified),-14.5% (inactive),-14.7,1.69%
CCCSc1ccc2nc(NC(=O)OC)[nH]c2c1,90.4% (active),–,33.3%
CCCc1nnc(SCc2ccc(OCC)cc2)n1N,34.1% (inactive),0.5,1.98%
CCC1CC2(C)NC(=O)c3c(sc4c3CC(C)(C)OC4)N2C1=O (stereo unspecified),-1.91% (inactive),-5.72,0.79%
CCCCCCCCNC(C)C(O)c1ccc(SC(C)C)cc1 (stereo unspecified),99.7% (active),–,50%
CN1CCN(CCC(=O)N2c3ccccc3Sc3ccc(Cl)cc32)CC1,55.5% (inactive),-11.6,2.4%
COCCNc1oc(-c2ccc(C)cc2)nc1C#N,11.6% (inactive),-12.3,2.76%

SMILES,growth inhibition,growth inhibition [1] [%],condensed nuclei
CCOC(=O)c1ccccc1OCc1cc(/C=N/n2cncn2)ccc1OC,28.7% (inactive),6.4,3.97%
N#CC1=C(N)NC(SCc2ccc(F)cc2)=C(C#N)C12CCCCC2,95.4% (active),69.3,27.3%
C=CCOC(=O)C1=C(C)NC(SCC(=O)N(CC)CC)=C(C#N)C1c1ccccc1 (stereo unspecified),54.1% (inactive),3.16,4.29%
CCOC(=O)C1=C(C)N=C2SC(C)C(=O)N2C1c1ccc(OC(C)=O)c(OC)c1 (stereo unspecified),42.7% (inactive),12.7,1.51%
C[C@]12CC[C@@H]3c4ccc(OC(=O)c5ccccc5)cc4CC[C@H]3[C@@H]1CC[C@@H]2O,90.5% (active),–,22.1%
Cc1occc1C(=O)OCC(=O)Nc1ccc(F)cc1,41.9% (inactive),18.1,4.91%
COc1ccc(C(C)=O)cc1CSCCC(=O)O,-39.8% (inactive),-10.3,1.66%
COC(=O)Nc1nc2ccc(Sc3ccccc3)cc2[nH]1,90.4% (active),–,42%
Cc1ccc(-c2nn(C)c(=O)c3ccccc23)cc1CNC(=O)CSc1nc2ccccc2o1,-7.38% (inactive),-4.16,1%
CNCCCC12CCC(c3ccccc31)c1ccccc12,95% (active),–,18.3%
C[C@]12CC[C@@H]3c4ccc(O)cc4CC[C@H]3[C@@H]1CC[C@@H]2OC(=O)CCC(=O)O,-33.9% (inactive),–,0.84%
CC1CN(C2CCN(C(=O)COc3ccccc3)CC2)CC(C)O1 (stereo unspecified),-1.5% (inactive),-3.33,2.3%
O=C(O)c1ccc(COCC(F)(F)C(F)F)o1,-17.7% (inactive),-10.2,3.29%
CCCCOc1ccc(C)cc1CN(CCO)CCO,-4.82% (inactive),1.6,1.37%
CSc1ccc2c(c1)N(CCC1CCCCN1C)c1ccccc1S2 (stereo unspecified),8.58% (inactive),–,2.87%
Cc1c(=O)n(OCc2c(F)cccc2F)c2ccccc2[n+]1[O-],7.92% (inactive),2.47,2.94%
CC1(C)Cc2c(C#N)c(SCC(=O)c3ccccc3)nc(N3CCOCC3)c2CS1,83.5% (inactive),76.7,17.6%
N#CC12CCCCC1CC1CCCCC1(C#N)N2Cc1cccnc1 (stereo unspecified),20.9% (inactive),-2.93,2.55%
CCN(CC)CCNc1ncnc2c1[nH]c1ccc(OC)cc12,68.1% (inactive),44,4.62%
